Measured values reported in PubChem BioAssay AID1159580 (chemical genetic matrix, 2015).
Values joined by “and” are separate entries in the source; they are usually repeats but may differ in a detail not shown here. Equal values may be shown once. About 2,000 (36%) of roughly 5,500 compounds were called active. About 18% were inconclusive and are not listed. No stated cut-off is given here; in the data, active means normalized growth mostly below about 0.91 (no sharp cut-off); inconclusive means no clear call, values can overlap the other calls; inactive means mostly above about 0.92. The list shows a part of the results.

Assay: chemical genetic growth profiling, strain panel (AID 1159580);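 further: tested at 20 µM; growth read once vehicle control cultures reached saturation at 30 °C; 1 = growth at the plate median or of vehicle wells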
Details: S. cerevisiae deletion strains, growth OD

SMILES: CS(=O)(=O)CCCCN=C=S
- normalized growth (locus YAL021C, strain ccr4, stronger effect = lower value): 0.889 (active)
- normalized growth (locus YAL030W, strain snc1, stronger effect = lower value): 0.734 (active)
- normalized growth (locus YBL061C, strain skt5, stronger effect = lower value): 0.746 (active)
- normalized growth (locus YBR009C, strain hhf1, stronger effect = lower value): 0.495 (active)
- normalized growth (locus YBR021W, strain FUR4, stronger effect = lower value): 0.847 (active)
- normalized growth (locus YBR023C, strain chs3, stronger effect = lower value): 0.769 (active)
- normalized growth (locus YBR171W, strain sec66, stronger effect = lower value): 0.954 (inactive)
- normalized growth (locus YBR229C, strain ROT2, stronger effect = lower value): 0.96 (inactive)
- normalized growth (locus YBR231C, strain swc5, stronger effect = lower value): 0.504 (active)
- normalized growth (locus YBR279W, strain paf1, stronger effect = lower value): 0.708 (active)
- normalized growth (locus YCL011C, strain gbp2, stronger effect = lower value): 0.551 (active)
- normalized growth (locus YCL016C, strain dcc1, stronger effect = lower value): 0.751 (active)
- normalized growth (locus YCL029C, strain bik1, stronger effect = lower value): 0.822 (active)
- normalized growth (locus YCL061C, strain MRC1, stronger effect = lower value): 0.834 (active)
- normalized growth (locus YCL069W, strain vba3, stronger effect = lower value): 0.663 (active)
- normalized growth (locus YCR088W, strain abp1, stronger effect = lower value): 0.84 (active)
- normalized growth (locus YDL005C, strain med2, stronger effect = lower value): 1.01 (inactive)
- normalized growth (locus YDL035C, strain GPR1, stronger effect = lower value): 0.791 (active)
- normalized growth (locus YDL040C, strain nat1, stronger effect = lower value): 0.896 (active)
- normalized growth (locus YDL074C, strain BRE1, stronger effect = lower value): 0.683 (active)
- normalized growth (locus YDL101C, strain DUN1, stronger effect = lower value): 0.853 (active)
- normalized growth (locus YDL134C, strain PPH21, stronger effect = lower value): 0.762 (active)
- normalized growth (locus YDL185W, strain tfp1, stronger effect = lower value): 0.948 (inactive)
- normalized growth (locus YDL192W, strain arf1, stronger effect = lower value): 0.688 (active)
- normalized growth (locus YDR001C, strain nth1, stronger effect = lower value): 0.896 (active)
- normalized growth (locus YDR069C, strain doa4, stronger effect = lower value): 0.829 (active)
- normalized growth (locus YDR101C, strain arx1, stronger effect = lower value): 0.742 (active)
- normalized growth (locus YDR137W, strain rgp1, stronger effect = lower value): 0.918 (inactive)
- normalized growth (locus YDR150W, strain NUM1, stronger effect = lower value): 0.963 (inactive)
- normalized growth (locus YDR159W, strain sac3, stronger effect = lower value): 0.898 (inactive)
- normalized growth (locus YDR162C, strain NBP2, stronger effect = lower value): 0.69 (active)
- normalized growth (locus YDR195W, strain ref2): 1.2 [resistant] (active)
- normalized growth (locus YDR297W, strain sur2, stronger effect = lower value): 0.737 (active)
- normalized growth (locus YDR318W, strain mcm21, stronger effect = lower value): 0.816 (active)
- normalized growth (locus YDR334W, strain swr1, stronger effect = lower value): 0.375 (active)
- normalized growth (locus YDR335W, strain msn5, stronger effect = lower value): 0.802 (active)
- normalized growth (locus YDR388W, stronger effect = lower value): 0.869 (active)
- normalized growth (locus YDR392W, strain spt3, stronger effect = lower value): 0.474 (active)
- normalized growth (locus YDR502C, strain sam2, stronger effect = lower value): 0.696 (active)
- normalized growth (locus YEL003W, strain gim4, stronger effect = lower value): 0.217 (active)
- normalized growth (locus YEL037C, strain rad23, stronger effect = lower value): 0.749 (active)
- normalized growth (locus YEL061C, strain CIN8 (second series), stronger effect = lower value): 0.853 (active)
- normalized growth (locus YEL061C, strain CIN8, stronger effect = lower value): 0.978 (inactive)
- normalized growth (locus YER015W, strain faa2, stronger effect = lower value): 0.478 (active)
- normalized growth (locus YER016W, strain bim1, stronger effect = lower value): 0.758 (active)
- normalized growth (locus YER110C, stronger effect = lower value): 0.807 (active)
- normalized growth (locus YER111C, strain swi4, stronger effect = lower value): 0.988 (inactive)
- normalized growth (locus YER155C, strain BEM2 (second series), stronger effect = lower value): 0.439 (active)
- normalized growth (locus YER155C, strain BEM2, stronger effect = lower value): 1.01 (inactive)
- normalized growth (locus YER167W, strain BCK2, stronger effect = lower value): 0.973 (inactive)
- normalized growth (locus YFR010W, strain ubp6, stronger effect = lower value): 0.62 (active)
- normalized growth (locus YGL078C, strain dbp3, stronger effect = lower value): 0.92 (active)
- normalized growth (locus YGL086W, strain mad1, stronger effect = lower value): 0.723 (active)
- normalized growth (locus YGL167C, strain pmr1, stronger effect = lower value): 0.964 (inactive)
- normalized growth (locus YGL173C, strain kem1, stronger effect = lower value): 0.692 (active)
- normalized growth (locus YGL227W, strain vid30, stronger effect = lower value): 0.86 (active)
- normalized growth (locus YGL240W, strain doc1, stronger effect = lower value): 0.545 (active)
- normalized growth (locus YGL248W, strain PDE1, stronger effect = lower value): 0.724 (active)
- normalized growth (locus YGL253W, strain hxk2, stronger effect = lower value): 0.428 (active)
- normalized growth (locus YGR078C, strain PAC10, stronger effect = lower value): 0.799 (active)
- normalized growth (locus YGR135W, strain pre9, stronger effect = lower value): 0.815 (active)
- normalized growth (locus YGR252W, strain gcn5, stronger effect = lower value): 0.634 (active)
- normalized growth (locus YHR013C, strain ard1, stronger effect = lower value): 0.816 (active)
- normalized growth (locus YHR027C, strain rpn1, stronger effect = lower value): 0.618 (active)
- normalized growth (locus YHR030C, strain SLT2, stronger effect = lower value): 0.969 (inactive) and 0.726 (active)
- normalized growth (locus YHR079C, strain IRE1 (second series), stronger effect = lower value): 0.885 (active)
- normalized growth (locus YHR079C, strain IRE1, stronger effect = lower value): 0.67 (active)
- normalized growth (locus YHR094C, strain hxt1, stronger effect = lower value): 0.913 (active)
- normalized growth (locus YHR129C, strain ARP1, stronger effect = lower value): 0.865 (active)
- normalized growth (locus YHR142W, strain chs7, stronger effect = lower value): 0.536 (active)
- normalized growth (locus YHR200W, strain rpn10, stronger effect = lower value): 0.905 (active)
- normalized growth (locus YIL066C, strain RNR3, stronger effect = lower value): 0.807 (active)
- normalized growth (locus YIL073C, strain SPO22, stronger effect = lower value): 0.772 (inactive)
- normalized growth (locus YIL125W, strain kgd1, stronger effect = lower value): 0.901 (active)
- normalized growth (locus YIR030C, strain dcg1, stronger effect = lower value): 0.77 (active)
- normalized growth (locus YJL092W, strain hpr5, stronger effect = lower value): 0.782 (active)
- normalized growth (locus YJL095W, strain BCK1 (second series), stronger effect = lower value): 0.791 (active)
- normalized growth (locus YJL095W, strain BCK1, stronger effect = lower value): 0.606 (active) and 0.709 (active)
- normalized growth (locus YJL115W, strain asf1, stronger effect = lower value): 0.941 (inactive)
- normalized growth (locus YJL129C, strain trk1, stronger effect = lower value): 0.762 (active)
- normalized growth (locus YJL134W, strain LCB3, stronger effect = lower value): 0.981 (inactive)
- normalized growth (locus YJL154C, strain vps35, stronger effect = lower value): 0.839 (active)
- normalized growth (locus YJL164C, strain tpk1, stronger effect = lower value): 0.607 (active)
- normalized growth (locus YJL166W, strain qcr8, stronger effect = lower value): 0.493 (active)
- normalized growth (locus YJL168C, strain set2, stronger effect = lower value): 0.954 (inactive)
